Compounds with a hit are over-represented: about 4.6% of the library has one in this group of screens.
GBA activity: modulators of human glucocerebrosidase | P04062 | purified enzyme, resorufin glucoside fluorescence (screen aimed at inhibitors), 20 min | Potency, µM | 1.1% of 48,000 active; in the data active = potency below about 15 µM; inconclusive = mostly about 16 µM to 33 µM;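 note: the screen sought inhibitors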
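Compounds titrated against 0.2 nM normal enzyme, 30 uM resorufin beta-D-glucopyranoside substrate, citrate/phosphate buffer with taurocholate and tween-20, pH 5.9. Reaction ran 20 min at room temperature; fluorescence (Ex 548/Em 600) gave AC50.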
Tau filament bind: binds recombinant human tau filaments; Potency, µM (titrated, usually from 57.1 µM); recombinant tau filaments, thioflavin S fluorescence, 15 h; filaments grown with octadecylsulfate alongside compound; P10636; 2% of 71,000 active;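 note: actives lower thioflavin S fluorescence by blocking filaments or displacing dye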
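His-tagged recombinant human tau (exons 2, 3, 10; 1 uM final) fibrillized with 30 uM sodium octadecylsulfate, 15 h at 37 C, in pH 7.4 HEPES buffer with 10 uM thioflavine S and 5 mM DTT. Reduced ThS fluorescence (450/510 nm) marks activity.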
USP2a inh: USP2a (human) protease inhibition; USP2a enzymatic assay, qHTS inhibition; Potency, µM (highest dose often 38.3 µM), hits mostly inhibitors; 0.1% of 60,000 active; note: nearly all actives have a fitted effect of over 60% in size
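20 nM USP2 core + cpd, 30 min RT; add 20 nM Ub-PLA2/20 uM NBD C6-HPC; read Ex460/Em535 at 0 h and 2.5 h. Normalized to NEM; qHTS curve fit/classification.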
Hsp90 Hop PPI: changes Hsp90-Hop TPR2A binding signal, up or down; AlphaScreen TPR2A-His6 binding biotin-Hsp90 C-terminal peptide; Potency, µM (titrated, usually from 57 µM); 0.44% of 71,000 active; active = well fitted curve in either direction with a large enough effect; inconclusive = small, poorly fitted or top-dose-only effect, or another doubt
15-hLO inh: 15-hLO (ALOX15) enzyme inhibition; Potency, µM (doses to about 57.1 µM), actives largely listed as inhibitors; purified 15hLO-1, xylenol orange hydroperoxide absorbance; 1.4% of 74,000 active; AID 887; note: nearly all actives have a fitted effect of over 55% in size
Target sequence (P16050 whole entry, looked up): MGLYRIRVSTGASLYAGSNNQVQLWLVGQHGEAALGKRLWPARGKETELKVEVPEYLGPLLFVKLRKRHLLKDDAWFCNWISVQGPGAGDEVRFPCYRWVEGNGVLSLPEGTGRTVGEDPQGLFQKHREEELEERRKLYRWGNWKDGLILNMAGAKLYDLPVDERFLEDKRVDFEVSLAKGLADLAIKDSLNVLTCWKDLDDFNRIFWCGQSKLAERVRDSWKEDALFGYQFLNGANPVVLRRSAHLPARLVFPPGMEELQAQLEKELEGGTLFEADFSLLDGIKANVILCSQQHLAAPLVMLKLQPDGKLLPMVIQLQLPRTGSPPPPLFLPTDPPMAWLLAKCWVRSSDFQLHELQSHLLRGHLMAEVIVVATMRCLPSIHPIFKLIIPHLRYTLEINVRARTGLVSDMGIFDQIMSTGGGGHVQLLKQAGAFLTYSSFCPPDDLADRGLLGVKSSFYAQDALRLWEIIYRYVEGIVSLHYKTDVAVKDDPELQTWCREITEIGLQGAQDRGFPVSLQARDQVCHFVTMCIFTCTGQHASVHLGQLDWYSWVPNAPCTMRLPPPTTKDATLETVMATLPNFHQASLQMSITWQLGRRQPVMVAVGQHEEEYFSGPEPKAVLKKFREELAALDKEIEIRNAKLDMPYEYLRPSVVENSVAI
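Quantitative HTS in 25 mM Hepes pH 7.5 containing 0.01% Triton X-100: human 15hLO-1 at 40 nM, arachidonic acid at 50 uM, 6 min turnover. Product quantified via ferrous oxidation/xylenol orange, 573:405 nm absorbance ratio.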
PK Bst: pyruvate kinase (B. stearothermophilus) modulation | purified pyruvate kinase, luminescence ATP production; ribose 5-phosphate activator present at AC10 | Potency, µM | 1.2% of 51,000 active; in the data active = potency below about 11 µM; inconclusive = mostly about 12 µM to 25 µM;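 the screen sought inhibitors and activators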
Hsp90-TPR2A inh: confirmation and counter-screen of Hsp90 TPR2A co-chaperone interaction disrupters | 100% of 45 active | shares compounds with Hsp90 Hop PPI | AlphaScreen TPR2A-His6 / biotin-Hsp90 peptide binding | AID 632 | activity, negative = inhibition, % at 40 µM or 46 µM, hits read low;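 active = compound lowering the Hsp90 and TPR2A binding signal, whether or not the linker counterscreen also flagged it as an artifact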
Hits are given with their value; 0 = inactive; ? = inconclusive; - = no result shown; + = active, no number; ! = not active in a repeat; [ ] = another dose, or the depositor's remark. Unless noted, calls come from the whole dose curve; as a rule, active = well fitted curve in the direction sought with a large enough effect; inconclusive = small, poorly fitted or top-dose-only effect, or another doubt; inactive = no such curve, though single readings can be large; an effect the other way counts as inactive or inconclusive.

SMILES | GBA activity | Tau filament bind | USP2a inh | Hsp90 Hop PPI | 15-hLO inh | PK Bst | others
Cc1cc(C)cc(OP(=O)(Oc2cc(C)cc(C)c2)Oc2cc(C)cc(C)c2)c1 | - | 0 | - | ? | 0 | -
O=c1ccc2[nH]cc(C3=CCNCC3)c2[nH]1 | - | ? | - | 0 | 0 | -
C=C1CC[C@H](O)C/C1=C/C=C1\CCC[C@]2(C)[C@@H]([C@H](C)CCCC(C)C)CC[C@@H]12 | - | ? | - | 0 | 15.8µM | -
Nc1ccc(-c2ccc(N)c(O)c2)cc1O | - | 5.01µM | - | ? | ? | -
C/C=C(\C)C(=O)OC1CC(OC(C)=O)[C@@]2(C(=O)OC)COC3C2[C@@]12CO[C@](O)(C(=O)OC)C2[C@](C)(C12OC1(C)C1CC2OC2OC=C[C@]21O)C3O (stereo partly specified) | - | - | 0 | - | 0 | -
CC(C)CC(N(C)C)C1(c2ccc(Cl)cc2)CCC1 (stereo unspecified) | - | - | 0 | - | 20µM! | -
NCCCCN=C(N)N | - | 39.8µM! | 0 | 0 | ? | -
Nc1ccc(-c2ccc(N)c(Cl)c2)cc1Cl | - | ? | - | 0 | 0 | -
c1ccc(CCCN2CCN(CCOC(c3ccccc3)c3ccccc3)CC2)cc1 | - | 0 | 0 | 0 | 25.1µM | -
O=C1C(Cl)=C(Cl)C(=O)C(Cl)=C1Cl | - | 0 | 0 | 0 | 0.159µM | -
c1ccc(C[N+]23CN4CN(CN(C4)C2)C3)cc1 | - | 0[11.4 µM] | - | 0[11 µM] | 0[11.4 µM] | -
C[C@@H]1Cc2cc3c(cc2C(c2ccc(N)cc2)=NN1)OCO3 | - | 39.8µM | 0 | 0 | ? | -
O=C(NC(=O)c1c(F)cccc1F)Nc1cc(Cl)c(OC(F)(F)C(F)C(F)(F)F)cc1Cl (stereo unspecified) | - | - | 0 | - | 15.8µM | -
C[C@@]12C=CC(=O)C=C1CC[C@@H]1C2=CC[C@]2(C)[C@@H]1CC[C@H]2C(=O)CN1CCN(c2cc(N3CCCC3)nc(N3CCCC3)n2)CC1 | - | 6.31µM | 0 | 0 | ? | -
C=CCN1C[C@H](C)N([C@H](c2ccc(C(=O)N(CC)CC)cc2)c2cccc(O)c2)C[C@H]1C | - | 39.8µM | - | 0 | 0 | -
C[C@H]1[C@@H](O)[C@@H](C)/C=C\C=CCC\C=C/C=C\C=C/C=C[C@@H](O[C@H]2O[C@@H](C)[C@@H](O)[C@@H](N)[C@@H]2O)C[C@@H]2O[C@@](O)(C[C@@H](O)[C@H]2C(=O)O)C[C@@H](O)[C@@H](O)CC[C@@H](O)C[C@@H](O)C[C@@H](O)CC(=O)O[C@H]1C | - | 0 | 0 | 0 | 7.94µM | -
CN1C[C@H](C(=O)N[C@]2(C)O[C@]3(O)[C@H]4CCCN4C(=O)[C@H](Cc4ccccc4)N3C2=O)C[C@H]2c3cccc4[nH]cc(c34)C[C@@H]21 | - | 0 | 0 | 0 | 0 | -
Fc1ccc(C(OCCN2CCN(CCCc3ccccc3)CC2)c2ccc(F)cc2)cc1 | - | ? | 0 | 0 | 0 | -
Cc1ccc(OP(=O)(Oc2ccc(C)cc2)Oc2ccc(C)cc2)cc1 | - | 0 | - | 15.8µM | 0 | -
COCc1cc(C)c(C#N)c(=S)[nH]1 | 0 | 0 | 0 | 0 | 1.58µM | 0
Cn1c(O)c(C=NC2CC3CCC2(C)C3(C)C)c(=O)[nH]c1=O (stereo unspecified) | 0 | 0 | 0 | 0 | 0 | 0
CCN(CC)C(=O)N[C@H]1C[C@H]2c3cccc4[nH]cc(c34)C[C@@H]2N(C)C1 | - | 0 | 0 | 0 | ? | -
C#CCN1C(C)=C(C(=O)CCO)[C@@H](c2cccc(-n3oo3)c2)C(C(=O)OC)=C1C | - | 39.8µM | - | 0 | 0 | -
Cn1ncnc2c(=O)n(C)c(=O)nc1-2 | 0 | 0 | 0 | 0.794µM | 0 | 0 | Hsp90-TPR2A inh=+
CC(C)CCCC(C)C1CCC2C3=CC[C@@H]4CC(O)CC[C@@]4(C)C3CC[C@]21C (stereo partly specified) | - | - | 0 | - | ? | -
SMILES | GBA activity | Tau filament bind | USP2a inh | Hsp90 Hop PPI | 15-hLO inh | PK Bst | others
CC(=O)Nc1nnc(SCC(=O)NCCOc2ccccc2)s1 | - | 0 | 7.94µM | 0 | ? | -
CN1CCN(C(=O)COc2ccc(-c3nc4ccccc4s3)cc2)CC1 | 0 | 0 | 0 | 0 | 0 | 1.03
CC1/C=C/C=C/CC/C=C/C=C/C=C/C=C/C(OC2OC(C)C(O)C(N)C2O)CC2O[C@](O)(CC(O)C(O)CCC(O)CC(O)CC(O)CC(=O)OC(C)C(C)C1O)CC(O)C2C(=O)O (stereo partly specified) | - | - | 0 | - | 0 | -
NCC1(c2ccc3c(c2)OCCO3)CCCC1 | - | - | - | - | - | 0
C=CCN1C[C@H](C)N([C@@H](c2ccccc2)c2ccc(C(=O)N(CC)CC)cc2)C[C@H]1C | - | 0 | - | ? | 0 | -
O=c1cc(-c2ccc(O)c(O)c2)oc2cc(O)cc(O)c12 | - | ? | 0 | 0 | 2.51µM | -
O=S(=O)(c1ccccc1)N1CN2CCN(C2)C1 | 13.7 | 0 | 0 | 0 | 0 | 0
COC1=CC(=O)O[C@@H](/C=C/c2ccc3c(c2)OCO3)C1 | - | 0 | - | ? | 0 | -
Cc1ccc(S(=O)(=O)N2CCC(C(=O)N3CCC4(CC3)OCCO4)CC2)cc1 | 0 | 0 | 0 | 0 | 0 | 0
CN(C)c1ccc(N=Nc2ccccc2)cc1 | - | 15.8µM | - | 12.6µM | 0 | -
